The panel holds about 83,000 compounds, 20% with a hit somewhere; the sample as a whole holds those more often.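 Percent growth is the endpoint: 0 to 100 indicates growth inhibition (40 means 60% inhibition), 0 means no net growth, and negative values indicate cell death.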 A number with no mark means an inactive call. Active and inactive are the calls of the source. The calls were made as follows: active = growth percent below 10; inactive = the rest.
Legend:
Assay in all cases: NCI-60 one-dose screen, 48 h (100 = growth as untreated, 0 = no growth, -100 = all killed)
[1] = tested on: DU-145 prostate; settings: 10 µM unless noted
[2] = tested on: K-562 leukemia; settings: 10 µM unless noted
[3] = tested on: MALME-3M melanoma; settings: 10 µM unless noted
[4] = tested on: MDA-MB-231 breast; settings: 10 µM unless noted
[5] = tested on: RXF 393 renal; settings: 10 µM unless noted
[6] = tested on: SF-268 CNS; settings: 10 µM unless noted
[7] = tested on: SF-295 CNS; settings: 10 µM unless noted
[8] = tested on: SF-539 CNS; settings: 10 µM unless noted
[9] = tested on: UACC-257 melanoma; settings: 10 µM unless noted
[10] = tested on: M14 melanoma; settings: 10 µM unless noted
[11] = tested on: HCT-15 colon; settings: 10 µM unless noted
[12] = tested on: HT29 colon; settings: 10 µM unless noted
[13] = tested on: SNB-75 CNS; settings: 10 µM unless noted
[14] = tested on: SNB-19 CNS; settings: 10 µM unless noted
[15] = tested on: U251 CNS; settings: 10 µM unless noted
[16] = tested on: PC-3 prostate; settings: 10 µM unless noted
[17] = tested on: SK-MEL-5 melanoma; settings: 10 µM unless noted
[18] = tested on: UACC-62 melanoma; settings: 10 µM unless noted
[19] = tested on: LOX IMVI melanoma; settings: 10 µM
[20] = tested on: SK-MEL-28 melanoma; settings: 10 µM unless noted

| Compound | growth [1] | growth [2] | growth [3] | growth [4] | growth [5] | growth [6] | growth [7] | growth [8] | growth [9] | growth [10] | growth [11] | growth [12] | growth [13] | growth [14] | growth [15] | growth [16] | growth [17] | growth [18] | growth [19] | growth [20] |
| --- | --- | --- | --- | --- | --- | --- | --- | --- | --- | --- | --- | --- | --- | --- | --- | --- | --- | --- | --- | --- |
| S=C1SCN(Cc2cccs2)CN1Cc1cccs1 | 110% | 63.6% | 107% | 93.4% | 104% | 100% | 104% | 96.8% | 94.5% | 94.3% | 96.6% | 97.2% | 86.2% | 96.5% | 95.6% | 96.2% | 94% | 94% | 93% | 109% |
| CCOc1ccc(C(C[N+](=O)[O-])Sc2ccccc2N)cc1 (stereo unspecified) | -19.9% (active) | 9.12% (active) | 68% | 18.4% | -65.3% (active) | 120% | 40.4% | -44.5% (active) | 59.2% | -41.2% (active) | -11.3% (active) | -49.7% (active) | 61.3% | 46.2% | 9.82% (active) | 10.7% | 40.9% | 64.6% |  | -36.4% (active) |
| O=C1/C(=C\c2ccc([N+](=O)[O-])cc2)CS(=O)(=O)C/C1=C/c1ccc([N+](=O)[O-])cc1 | -78.2% (active) | -27.8% (active) | -62.7% (active) | -86.9% (active) | -100% (active) | -49% (active) | -16% (active) | -64% (active) | -89.8% (active) | -92.2% (active) | -86.7% (active) | -57.7% (active) | -89.6% (active) | -96.3% (active) | -86.6% (active) | -81.6% (active) |  | -90.7% (active) | -82.8% (active) |  |
| COc1cc2c(c(OC)c1OC)-c1ccc(NCc3ccccc3)c(=O)cc1[C@@H](NC(C)=O)CC2 | 1.24% (active) | 2.48% (active) | 40.3% | -3.82% (active) | 51.8% | 25.3% | -36.2% (active) | 0.134% (active) | 63.4% | 13.6% | 11.5% | -8.12% (active) | 32.9% | 64.2% | 19% | 21.8% | -25% (active) | 24.9% | 21.2% | 42.2% |
| CCCCCCCCCCCC1N=C(N)N=C(N)N1c1cccc(Br)c1 (stereo unspecified) | 17.7% | -20.1% (active) | 76% | -48.1% (active) | -32.1% (active) | 8.27% (active) | 18.9% | 12% | 61.3% | 11.4% | 71.5% | -81.8% (active) | -12.7% (active) | -93.6% (active) | -75.2% (active) | -55.2% (active) | 19.3% | 37.9% | 9.55% (active) | 70.4% |
| CCN1/C(=C/C(C)=C/c2sc3ccc4ccccc4c3[n+]2CC)Sc2ccc3ccccc3c21 | -100% (active) | -23.7% (active) | -87% (active) | -82.5% (active) | -88.1% (active) | -91.1% (active) | -93% (active) | -98.1% (active) | -82.2% (active) | -79.8% (active) | -81.8% (active) | -80.6% (active) | -94.3% (active) | -96.5% (active) | -94.1% (active) | -84% (active) | -97.6% (active) | -96.6% (active) | -73.9% (active) | -98.3% (active) |
| CN(C)c1ccc(/C=C/c2cc[n+](C)c(/C=C/c3ccc(N(C)C)cc3)c2)cc1 | 23% | 4.82% (active) | 1.82% (active) | 8.47% (active) | 28.3% | 24.2% | -3.21% (active) | 27.1% | -18.8% (active) | 14.4% | 19.5% | -7.82% (active) | 22.3% | 27% | 15.3% | 3.98% (active) | -95.6% (active) | 12.3% | 12.3% | 20.6% |
| O=C(Cc1ccccc1)C(F)(F)F | 103% | 94.5% | 99.4% | 96.5% | 104% | 98.9% | 101% | 97% | 18.1% | 99.6% | 107% | 112% | 92.4% | 109% | 97.8% | 96.3% |  | 104% | 96.5% | 99.2% |

Reference: PubChem BioAssay (NCI)
